Calls of active or inactive are those of the source. Cut-off read from the data, not from the text of the source, unless noted: active = inhibition above about 28%; inactive = the rest.
Experiments:
[1] = StAR promoter reporter inhibitors, counter-screen for LRH-1 inverse agonist project, cell-based, luminescence, high throughput (AID 651611); conditions: StAR promoter luciferase reporter counterscreen, at 3.6 µM, hits give high values
[2] = molecular target: Nuclear receptor subfamily 5 group A member 2 (Homo sapiens) (UniProt O00482); test: LRH-1 (NR5A2) inverse agonists, retest, confirmation, cell-based, luminescence (AID 651613; in the data active = inhibition above about 42%;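 note: HEK293T cells co-transfected with LRH-1 and StAR promoter luciferase reporter; 0% = vehicle wells and 100% = parental cells lacking receptor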); conditions: cell-based LRH-1 luciferase reporter, inverse agonism; at 3.6 µM; hits give high values
[3] = molecular target: Steroidogenic factor 1 (Homo sapiens) (UniProt Q13285); test: SF1 (NR5A1) inverse agonists, counter-screen for LRH-1 inverse agonist project, cell-based, luminescence, high throughput (AID 651614; in the data active = inhibition above about 44%;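 note: cells cotransfected with StAR promoter reporter and SF1 expression vector; 0% = vehicle on cells with receptor and 100% = vehicle on cells lacking receptor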); conditions: cell-based SF1 luciferase reporter, at 3.6 µM, hits give high values
[4] = VP16 transactivation reporter inhibitors, counter-screen for LRH-1 inverse agonist project, cell-based, luminescence, high throughput (AID 651615; in the data active = inhibition above about 33%); conditions: Gal4-VP16 luciferase reporter cells, at 3.6 µM, hits give high values

Steroidogenic factor 1 (Homo sapiens), sequence (Q13285 whole entry, looked up, the tested form may be a part): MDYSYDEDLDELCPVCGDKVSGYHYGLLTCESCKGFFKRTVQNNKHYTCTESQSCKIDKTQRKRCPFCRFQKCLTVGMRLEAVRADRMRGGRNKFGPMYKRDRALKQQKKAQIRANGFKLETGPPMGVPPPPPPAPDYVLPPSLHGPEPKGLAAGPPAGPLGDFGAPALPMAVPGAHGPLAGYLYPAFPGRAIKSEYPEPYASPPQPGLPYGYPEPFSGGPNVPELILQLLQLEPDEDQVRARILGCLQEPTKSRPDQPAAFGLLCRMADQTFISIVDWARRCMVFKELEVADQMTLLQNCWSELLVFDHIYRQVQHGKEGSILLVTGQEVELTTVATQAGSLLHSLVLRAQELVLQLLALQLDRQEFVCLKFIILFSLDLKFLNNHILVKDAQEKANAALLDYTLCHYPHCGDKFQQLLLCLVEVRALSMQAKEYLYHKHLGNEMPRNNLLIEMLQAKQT
Nuclear receptor subfamily 5 group A member 2 (Homo sapiens), sequence (O00482 whole entry, looked up): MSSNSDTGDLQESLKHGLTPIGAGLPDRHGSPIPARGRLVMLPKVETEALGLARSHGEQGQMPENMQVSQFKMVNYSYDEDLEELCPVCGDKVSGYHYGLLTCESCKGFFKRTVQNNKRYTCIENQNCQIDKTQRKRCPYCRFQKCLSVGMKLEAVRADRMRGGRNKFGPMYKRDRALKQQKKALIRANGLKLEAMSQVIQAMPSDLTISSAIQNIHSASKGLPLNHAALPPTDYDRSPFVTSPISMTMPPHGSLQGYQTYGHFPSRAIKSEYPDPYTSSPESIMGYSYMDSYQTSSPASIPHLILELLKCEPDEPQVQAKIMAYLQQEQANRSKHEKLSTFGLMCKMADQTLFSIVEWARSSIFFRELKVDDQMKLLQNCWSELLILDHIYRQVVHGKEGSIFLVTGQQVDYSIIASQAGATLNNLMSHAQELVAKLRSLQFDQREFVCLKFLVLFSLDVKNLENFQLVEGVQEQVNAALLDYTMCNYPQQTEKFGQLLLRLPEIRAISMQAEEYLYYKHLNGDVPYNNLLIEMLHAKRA

Compound	inhibition [1]	inhibition [2]	inhibition [3]	inhibition [4]
COc1ccc(C(=O)Nc2ccc(S(=O)(=O)N3CCc4ccccc43)cc2)cc1	29.2% (active)	40.6% (inactive)	44.5% (active)	44.7% (active)
CCc1nc(SCC(=O)c2ccccc2)c2ccccc2n1	7.58% (inactive)	45.8% (active)	55.3% (active)	-18.1% (inactive)
Cc1cccc(NC(=O)CSc2ccc(-c3ccco3)nn2)c1C	4.66% (inactive)	44.6% (active)	39.2% (inactive)	-3.56% (inactive)
CCOC(=O)C(C)Oc1cccc2c(=O)n(CC(=O)Nc3ccc(OCC)cc3)ccc12 (centres undefined)	4.74% (inactive)	60.1% (active)	58.8% (active)	-11.2% (inactive)
COc1ccc(NC(=O)CSc2nnc(-c3ccccn3)n2N)cc1Cl	20.3% (inactive)	48.5% (active)	49.4% (active)	2.01% (inactive)
O=C(CN1CCN(S(=O)(=O)c2cc(Cl)ccc2Cl)CC1)Nc1ccc2c(c1)OCCO2	19% (inactive)	59.6% (active)	59.1% (active)	-3.13% (inactive)
CCOC(=O)c1cc(-c2ccncc2)nc2c1c(C)nn2-c1ccccn1	14.2% (inactive)	44.6% (active)	48% (active)	13.1% (inactive)
C/C(=N\N=C(N)N)c1cc(Cl)ccc1Cl	26.9% (inactive)	102% (active)	30.1% (inactive)	75.8% (active)
O=C(CCl)Nc1cccc(Oc2cnccn2)c1	37.1% (active)	69% (active)	64.9% (active)	-26.5% (inactive)
Cc1ccc(NC(=O)c2ccc([N+](=O)[O-])o2)c(C)c1	11.1% (inactive)	54.7% (active)	54.6% (active)	-6.21% (inactive)
COc1cc(C(=O)OCC(=O)Nc2ccc(N3CCOCC3)cc2)ccc1OCC(C)C	14.1% (inactive)	54.5% (active)	65.5% (active)	-7.28% (inactive)
COC(=O)C1(C)Nc2ccccc2C(=O)N1c1ccccc1C (centres undefined)	2.27% (inactive)	16% (inactive)	0.53% (inactive)	7.07% (inactive)
CC[n+]1c(/C=C/c2ccc(N(C)C)cc2)ccc2ccccc21	71.9% (active)	103% (active)	86.6% (active)	85% (active)
O=C(Nc1ccc(N2CCN(C(=O)c3ccc(Cl)cc3)CC2)cc1)c1ccc([N+](=O)[O-])o1	24.9% (inactive)	51.9% (active)	66.2% (active)	1.04% (inactive)
Cc1cccc(C)c1NC(=O)C(c1ccc(C(F)(F)F)cc1)n1c(=O)c(-c2cc3ccccc3[nH]2)nc2ccccc21 (centres undefined)	13.9% (inactive)	23.7% (inactive)	24.7% (inactive)	7.59% (inactive)
COc1cccc2c1C(=O)c1c(O)c3c(c(O)c1C2=O)C[C@@](O)(C(C)=O)C[C@@H]3O[C@H]1C[C@H](N)[C@H](O)[C@H](C)O1	76.5% (active)	104% (active)	94.4% (active)	94% (active)

Reference: PubChem BioAssay
